# Experimental data reported in PubChem BioAssay (NCATS).
# Inconclusive results are not listed. Values without a mark were called inactive. The list shows a part of the results. A call without a number means that no potency is given here. The source made the active and inactive calls. The call rests on the fitted dose curve; in most records, active means well fitted curve in the direction sought with a large enough effect; inconclusive means small, poorly fitted or top-dose-only effect, or another doubt; inactive means no such curve, though single readings can be large; an effect the other way counts as inactive or inconclusive.
# How the values were obtained:
# [1] = target: Rap guanine nucleotide exchange factor 3 (Homo sapiens) (UniProt O95398); experiment: Confirmatory qHTS for antagonist of cAMP-regulated guanine nucleotide exchange factor 3 (EPAC1) (AID 1645880); details: EPAC1 Rap1B-BODIPY-GDP exchange, fluorescence; activity, negative = inhibition: at 115 µM (top of the series); further: nearly all actives have a fitted effect of over 55% in size; further: potency means the concentration at half of the fitted maximal effect
# Chain of Rap guanine nucleotide exchange factor 3 (Homo sapiens) (O95398 whole entry, looked up): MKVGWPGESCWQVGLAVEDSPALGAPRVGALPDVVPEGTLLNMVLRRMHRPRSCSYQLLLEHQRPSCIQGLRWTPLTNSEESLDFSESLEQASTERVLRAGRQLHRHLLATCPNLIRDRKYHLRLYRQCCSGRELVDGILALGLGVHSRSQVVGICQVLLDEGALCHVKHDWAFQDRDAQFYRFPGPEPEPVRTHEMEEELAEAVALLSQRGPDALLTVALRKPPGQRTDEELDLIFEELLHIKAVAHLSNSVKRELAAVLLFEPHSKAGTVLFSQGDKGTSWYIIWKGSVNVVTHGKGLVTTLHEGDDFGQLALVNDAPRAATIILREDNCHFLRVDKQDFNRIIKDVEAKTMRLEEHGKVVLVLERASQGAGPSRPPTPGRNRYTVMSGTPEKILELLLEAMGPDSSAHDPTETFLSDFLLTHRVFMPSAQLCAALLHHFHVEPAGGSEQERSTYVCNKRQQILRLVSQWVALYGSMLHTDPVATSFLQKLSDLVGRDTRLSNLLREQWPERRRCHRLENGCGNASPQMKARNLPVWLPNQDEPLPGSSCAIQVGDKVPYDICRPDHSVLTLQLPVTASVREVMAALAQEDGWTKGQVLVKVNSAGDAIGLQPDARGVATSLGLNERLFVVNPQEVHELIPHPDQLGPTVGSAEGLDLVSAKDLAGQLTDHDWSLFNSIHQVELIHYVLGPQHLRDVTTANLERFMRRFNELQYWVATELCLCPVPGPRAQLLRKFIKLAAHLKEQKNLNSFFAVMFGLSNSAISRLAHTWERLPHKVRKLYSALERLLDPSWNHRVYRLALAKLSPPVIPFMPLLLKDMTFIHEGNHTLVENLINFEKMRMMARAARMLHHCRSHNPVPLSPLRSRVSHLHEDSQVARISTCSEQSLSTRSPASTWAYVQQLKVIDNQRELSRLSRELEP
# In short: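 Nucleotide exchange uses 100 nM EPAC1, 250 nM RAP1B-BODIPY-GDP and 50 uM GDP, with compounds in a concentration-titration series. After 5 min at room temperature, fluorescence (480 nm ex/540 nm em) is read every 5 min for 30 min. Data are normalized to control ATA and DMSO.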
# [2] = target: Rap guanine nucleotide exchange factor 3 (Homo sapiens) (UniProt O95398); experiment: Confirmatory qHTS for agonist of cAMP-regulated guanine nucleotide exchange factor 3 (EPAC1) (AID 1645881); details: EPAC1 Rap1B BODIPY-GDP exchange fluorescence; series mostly up to 154 µM; further: nearly all actives have a fitted effect of over 75% in size; further: potency means the concentration at half of the fitted maximal effect;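 on activation: EPAC1 catalysed release of BODIPY-GDP from Rap1B seen as fluorescence loss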
# [3] = target: Rap guanine nucleotide exchange factor 4 (Homo sapiens) (UniProt Q8WZA2); experiment: Confirmatory qHTS for agonist of cAMP-regulated guanine nucleotide exchange factor 4 (EPAC2) (AID 1645884); details: EPAC2 GEF activity, Rap1B-BODIPY-GDP fluorescence; series mostly up to 154 µM;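 further: nucleotide exchange releases bodipy-GDP from Rap1 and this lowers its fluorescence; nearly all actives have a fitted effect of over 65% in size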; further: potency means the concentration at half of the fitted maximal effect
# Chain of Rap guanine nucleotide exchange factor 4 (Homo sapiens) (Q8WZA2 whole entry, looked up): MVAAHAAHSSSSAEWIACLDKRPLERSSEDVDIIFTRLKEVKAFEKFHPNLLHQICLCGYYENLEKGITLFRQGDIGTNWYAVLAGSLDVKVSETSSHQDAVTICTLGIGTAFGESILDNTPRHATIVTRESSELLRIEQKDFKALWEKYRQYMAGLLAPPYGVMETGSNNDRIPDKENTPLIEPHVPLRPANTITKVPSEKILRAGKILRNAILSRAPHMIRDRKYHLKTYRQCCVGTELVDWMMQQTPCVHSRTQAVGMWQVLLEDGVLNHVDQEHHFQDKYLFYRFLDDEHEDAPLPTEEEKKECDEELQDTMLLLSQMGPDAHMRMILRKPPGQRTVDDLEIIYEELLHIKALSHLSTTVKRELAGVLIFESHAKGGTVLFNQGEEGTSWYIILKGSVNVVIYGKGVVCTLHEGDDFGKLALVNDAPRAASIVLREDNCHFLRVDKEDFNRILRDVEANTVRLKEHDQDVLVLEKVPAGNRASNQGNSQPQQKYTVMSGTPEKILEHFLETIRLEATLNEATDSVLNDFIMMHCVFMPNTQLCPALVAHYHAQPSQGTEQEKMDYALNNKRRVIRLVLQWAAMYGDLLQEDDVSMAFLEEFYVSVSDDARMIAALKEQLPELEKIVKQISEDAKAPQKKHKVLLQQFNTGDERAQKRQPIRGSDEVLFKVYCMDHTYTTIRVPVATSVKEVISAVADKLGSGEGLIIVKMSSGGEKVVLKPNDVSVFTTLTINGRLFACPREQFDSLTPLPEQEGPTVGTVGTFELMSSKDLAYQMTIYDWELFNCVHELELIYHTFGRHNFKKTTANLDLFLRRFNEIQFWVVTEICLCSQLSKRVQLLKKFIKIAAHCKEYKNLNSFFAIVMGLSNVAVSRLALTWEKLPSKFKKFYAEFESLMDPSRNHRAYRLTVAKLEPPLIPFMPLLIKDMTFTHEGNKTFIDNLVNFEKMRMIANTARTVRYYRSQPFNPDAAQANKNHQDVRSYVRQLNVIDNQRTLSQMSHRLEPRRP
# [4] = target: Rap guanine nucleotide exchange factor 4 (Homo sapiens) (UniProt Q8WZA2); experiment: Confirmatory qHTS for antagonist of cAMP-regulated guanine nucleotide exchange factor 4 (EPAC2) (AID 1645885); details: EPAC2 Rap1B-BODIPY-GDP exchange fluorescence, biochemical; series mostly up to 12.7 µM; further: nearly all actives have a fitted effect of over 25% in size; further: potency means the concentration at half of the fitted maximal effect
# [5] = target: Rap guanine nucleotide exchange factor 3 (Homo sapiens) (UniProt O95398); experiment: Counterscreen qHTS for agonist of cAMP-regulated guanine nucleotide exchange factor 3 (EPAC1) (AID 1645889); details: EPAC1 Rap1B-BODIPY-GDP exchange, fluorescence; series mostly up to 154 µM; further: nearly all actives have a fitted effect of over 40% in size; further: potency means the concentration at half of the fitted maximal effect
# In short: (§1)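 Rap1B-BODIPY-GDP 250 nM + GDP 50 uM; cpds 7-pt, final 9.74 nM–152 uM (activator mode) or from 7.32 nM upwards (inhibitor mode); RT; FI 480/540 nm at 5 and 30 min, then ± cAMP, reread.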
# [6] = target: Tumor susceptibility gene 101 protein (Homo sapiens) (UniProt Q99816); experiment: qHTS Assay for Iinhibitors of HIV-1 Budding by Blocking the Interaction of PTAP/TSG101: Hit Validation (AID 651600); details: PTAP peptide/TSG101 UEV interaction, biochemical assay; series mostly up to 57.5 µM; further: nearly all actives have a fitted effect of over 70% in size; further: potency means the concentration at half of the fitted maximal effect
# Chain of Tumor susceptibility gene 101 protein (Homo sapiens) (Q99816 whole entry, looked up, the tested form may be a part): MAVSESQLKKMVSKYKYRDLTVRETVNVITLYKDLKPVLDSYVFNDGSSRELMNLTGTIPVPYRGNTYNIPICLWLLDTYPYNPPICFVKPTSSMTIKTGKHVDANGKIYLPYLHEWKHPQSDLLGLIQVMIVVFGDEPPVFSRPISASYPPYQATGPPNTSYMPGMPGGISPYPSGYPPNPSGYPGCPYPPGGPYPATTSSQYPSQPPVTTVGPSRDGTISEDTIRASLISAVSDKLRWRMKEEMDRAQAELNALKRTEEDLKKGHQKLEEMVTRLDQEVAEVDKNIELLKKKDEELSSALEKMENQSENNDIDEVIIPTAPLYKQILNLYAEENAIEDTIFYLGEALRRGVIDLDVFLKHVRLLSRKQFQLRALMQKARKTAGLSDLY
# In short: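 Fluorescence polarization binding assay: Tsg101 binding domain (10 uM final) pre-dispensed with compounds, then FITC-labeled PTAP-motif peptide (50 nM final) added; 20 min at r.t. in HEPES pH 7.5 buffer with NaCl, Tween 20, EDTA, TCEP.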
# [7] = target: Rap guanine nucleotide exchange factor 3 (Homo sapiens) (UniProt O95398); experiment: Counterscreen qHTS for antagonist of cAMP-regulated guanine nucleotide exchange factor 3 (EPAC1) (AID 1645888); details: Rap1B-BODIPY-GDP nucleotide exchange, fluorescence; series mostly up to 154 µM;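 further: fluorescence loss as bound BODIPY-GDP is released from Rap1B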
# In short: as §1
# [8] = qHTS for Inhibitors of Plasmodium falciparum (DD2) proliferation (AID 504314);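 further: parasite DNA measured by SYBR Green fluorescence after red cell lysis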; details: P. falciparum Dd2 in erythrocytes, SYBR Green growth, 72 h; series mostly up to 1.12 µM
# In short: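 Fluorescence read-out (ex 485/em 535 nm) of SYBR Green-stained parasite DNA quantifies intraerythrocytic growth. Cultures at 0.3% parasitemia and 2.5% hematocrit were treated for 72 h; data normalized to DMSO and 0.29 uM artemisinin wells.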
# [9] = qHTS for Inhibitors of Plasmodium falciparum (GB4) proliferation (AID 504315); further: nearly all actives have a fitted effect of over 50% in size; details: P. falciparum GB4 in erythrocytes, SYBR Green DNA, 72 h; series mostly up to 6.7 µM
# In short: (§2)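 Erythrocytes infected with P. falciparum line (0.3% parasitemia, 2.5% hematocrit final) incubated with compounds 72 h at 37 °C, 5% CO2; SYBR Green lysis buffer added, fluorescence read next day. Normalized to 0.29 uM artemisinin and DMSO.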
# [10] = qHTS for Inhibitors of Plasmodium falciparum (7G8) proliferation (AID 504316); further: nearly all actives have a fitted effect of over 65% in size; details: P. falciparum 7G8 in erythrocytes, SYBR Green DNA, 72 h; series mostly up to 6.7 µM
# In short: as §2
# [11] = qHTS for Inhibitors of Plasmodium falciparum (HB3) proliferation (AID 504318); further: nearly all actives have a fitted effect of over 60% in size; details: P. falciparum HB3 in erythrocytes, SYBR Green DNA, 72 h; series mostly up to 7.21 µM
# In short: as §2
# [12] = qHTS for Inhibitors of Plasmodium falciparum (CP250) proliferation (AID 504320); details: P. falciparum CP250 in erythrocytes, SYBR Green DNA, 72 h; series mostly up to 6.7 µM
# In short: as §2
# [13] = target: Phosphoglycerate kinase, glycosomal (Trypanosoma brucei brucei) (UniProt P07378); experiment: qHTS for inhibitors of Phosphogylcerate Kinase: Hit Validation Screen (AID 686980); details: TbPGK coupled GAPDH assay, Kinase-Glo luminescence; further: potency means the concentration at half of the fitted maximal effect; nearly all actives have a fitted effect of over 65% in size
# Chain of Phosphoglycerate kinase, glycosomal (Trypanosoma brucei brucei) (P07378 whole entry, looked up): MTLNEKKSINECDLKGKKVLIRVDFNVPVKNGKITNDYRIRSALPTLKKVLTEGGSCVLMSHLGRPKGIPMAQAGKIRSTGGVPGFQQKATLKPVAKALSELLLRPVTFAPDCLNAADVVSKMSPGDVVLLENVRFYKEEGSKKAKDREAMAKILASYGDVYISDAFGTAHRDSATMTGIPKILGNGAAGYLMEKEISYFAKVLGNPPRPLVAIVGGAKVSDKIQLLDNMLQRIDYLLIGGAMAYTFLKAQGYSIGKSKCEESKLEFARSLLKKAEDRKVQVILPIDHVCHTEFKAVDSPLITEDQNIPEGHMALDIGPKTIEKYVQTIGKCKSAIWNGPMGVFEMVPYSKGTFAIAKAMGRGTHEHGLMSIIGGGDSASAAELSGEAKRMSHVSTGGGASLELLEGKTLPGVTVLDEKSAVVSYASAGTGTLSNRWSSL
# In short: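 Luminescent ATP detection (Kinase-Glo Plus) follows a 60-minute room-temperature incubation, with wells lacking PGK as controls. Buffer: 100 mM TEA (pH 7.6), 5 mM MgCl2, 0.01% Tween-20. Coupling enzyme GAPDH (100 nM final) supplies unstable 1,3-BPG in-well.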
# [14] = target: DNA polymerase iota (Homo sapiens) (UniProt Q9UNA4); experiment: qHTS for Inhibitors of Polymerase Iota: Confirmatory Assay for Cherry-picked Compounds (AID 720496); details: Pol iota primer extension, TAMRA/BHQ fluorescence; further: potency means the concentration at half of the fitted maximal effect
# Chain of DNA polymerase iota (Homo sapiens) (Q9UNA4 whole entry, looked up): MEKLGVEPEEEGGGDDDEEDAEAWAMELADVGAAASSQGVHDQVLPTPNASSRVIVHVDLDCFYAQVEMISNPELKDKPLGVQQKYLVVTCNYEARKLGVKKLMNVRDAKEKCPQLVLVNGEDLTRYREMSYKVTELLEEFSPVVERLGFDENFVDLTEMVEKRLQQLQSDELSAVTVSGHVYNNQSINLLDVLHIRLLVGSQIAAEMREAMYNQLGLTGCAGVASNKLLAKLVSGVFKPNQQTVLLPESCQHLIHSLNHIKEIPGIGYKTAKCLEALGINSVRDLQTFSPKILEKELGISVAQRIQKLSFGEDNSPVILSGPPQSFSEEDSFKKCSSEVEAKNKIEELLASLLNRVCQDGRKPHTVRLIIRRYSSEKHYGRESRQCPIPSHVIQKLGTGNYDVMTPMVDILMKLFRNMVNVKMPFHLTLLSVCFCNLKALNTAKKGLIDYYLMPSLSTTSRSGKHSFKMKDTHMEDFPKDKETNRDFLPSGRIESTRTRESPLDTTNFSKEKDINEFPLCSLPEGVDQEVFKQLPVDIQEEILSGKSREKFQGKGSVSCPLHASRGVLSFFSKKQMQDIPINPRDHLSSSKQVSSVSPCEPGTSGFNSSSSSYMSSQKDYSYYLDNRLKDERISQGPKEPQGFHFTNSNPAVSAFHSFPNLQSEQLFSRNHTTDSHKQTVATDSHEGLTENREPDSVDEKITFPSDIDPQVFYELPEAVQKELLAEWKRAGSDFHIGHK
# In short: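 Read-out is TAMRA fluorescence (525 nm excitation, 598 nm emission) at 0 and 10 min. It reflects strand displacement from a BHQ-2-quenched template by 10 nM Pol iota, with 50 nM final substrate after 15 min compound preincubation.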
# [15] = target: Flap endonuclease 1 (Homo sapiens) (UniProt P39748); experiment: qHTS Assay for the Inhibitors of FEN1: Confirmatory Assay for Cherry-picked Compounds (AID 720498); details: FEN1 flap cleavage, TAMRA/BHQ2 fluorogenic DNA substrate; further: potency means the concentration at half of the fitted maximal effect; nearly all actives have a fitted effect of over 60% in size
# Chain of Flap endonuclease 1 (Homo sapiens) (P39748 whole entry, looked up): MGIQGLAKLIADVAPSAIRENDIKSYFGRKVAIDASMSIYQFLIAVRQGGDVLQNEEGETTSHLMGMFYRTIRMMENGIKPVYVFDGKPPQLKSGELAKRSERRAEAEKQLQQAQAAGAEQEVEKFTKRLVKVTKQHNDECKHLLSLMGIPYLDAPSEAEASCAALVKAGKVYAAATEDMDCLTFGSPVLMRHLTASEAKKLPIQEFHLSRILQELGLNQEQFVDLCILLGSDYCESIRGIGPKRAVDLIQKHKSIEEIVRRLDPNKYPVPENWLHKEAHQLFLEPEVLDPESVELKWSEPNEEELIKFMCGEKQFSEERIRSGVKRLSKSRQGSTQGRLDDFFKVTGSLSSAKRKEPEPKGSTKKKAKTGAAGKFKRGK
# In short: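 FEN1 at 10 nM was preincubated with compound for 15 min at room temperature, then 50 nM (final) double-flap DNA substrate was added. TAMRA fluorescence released from the BHQ-2-quenched flap was read at 0 and 15 min (ex 525/em 598 nm).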
# [16] = target: DNA polymerase eta (Homo sapiens) (UniProt Q9Y253); experiment: qHTS for Inhibitors of Polymerase Eta: Confirmatory Assay for Cherry-picked Compounds (AID 720502); details: Pol eta primer extension, TAMRA/BHQ fluorescence, 10 min; further: potency means the concentration at half of the fitted maximal effect
# Chain of DNA polymerase eta (Homo sapiens) (Q9Y253 whole entry, looked up): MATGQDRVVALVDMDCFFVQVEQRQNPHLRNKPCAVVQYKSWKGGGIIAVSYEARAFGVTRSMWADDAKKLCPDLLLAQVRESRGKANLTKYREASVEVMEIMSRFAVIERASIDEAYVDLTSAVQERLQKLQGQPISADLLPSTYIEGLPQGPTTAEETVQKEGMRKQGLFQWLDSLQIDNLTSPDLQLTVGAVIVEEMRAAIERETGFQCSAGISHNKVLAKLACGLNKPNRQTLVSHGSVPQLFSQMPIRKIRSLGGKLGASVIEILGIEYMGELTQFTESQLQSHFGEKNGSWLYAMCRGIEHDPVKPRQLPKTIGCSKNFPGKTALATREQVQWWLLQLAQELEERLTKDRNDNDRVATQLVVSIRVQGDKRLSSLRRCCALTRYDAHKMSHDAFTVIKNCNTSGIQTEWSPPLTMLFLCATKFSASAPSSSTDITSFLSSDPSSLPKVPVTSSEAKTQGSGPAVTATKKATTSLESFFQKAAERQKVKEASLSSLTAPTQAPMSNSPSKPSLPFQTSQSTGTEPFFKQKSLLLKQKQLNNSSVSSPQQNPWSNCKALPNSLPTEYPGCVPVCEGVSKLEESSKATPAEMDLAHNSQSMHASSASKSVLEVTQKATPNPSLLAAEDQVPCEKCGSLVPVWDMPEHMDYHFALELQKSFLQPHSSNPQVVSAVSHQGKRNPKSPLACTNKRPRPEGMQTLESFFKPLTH
# In short: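 Readout: TAMRA dequenching, ex 525/em 598 nm, read at 0 and 10 min. Enzyme: 10 nM human Pol eta, preincubated with compound 15 min RT. Substrate: 50 nM final annealed primer/reporter/template duplex.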
smiles,measurement,setting,value
Cc1ccc(-c2nnc(Nc3ccc4c(c3)nc(C)n4C)c3ccccc23)cc1,Potency,[1],inactive
same,Potency,[2],inactive
same,activation,[3],"2.89% [at 17.1 µM, percent relative to cAMP agonist control]"
same,Potency,[4],inactive
same,activation,[5],12% [at 30.8 µM]
COc1ccc(CCNc2oc(-c3ccc(C)cc3)nc2C#N)cc1OC,Potency,[1],inactive
same,Potency,[2],inactive
same,activation,[3],"5.59% [at 17.1 µM, percent relative to cAMP agonist control]"
same,Potency,[4],inactive
same,activation,[5],26.9% [at 30.8 µM]
CC1CN(c2nc3ccccc3nc2C(C#N)C(=O)NCc2ccc3c(c2)OCO3)CC(C)O1 (stereo not drawn),Potency,[6],inactive
same,Potency,[1],inactive
same,Potency,[2],inactive
same,Potency,[3],inactive
same,Potency,[4],inactive
same,Potency,[7],inactive
Cc1ccc(S(=O)(=O)N2[C@@H](c3ccccc3)C(C(=O)O)=CC[C@H]2c2ccc(C(C)C)cc2)cc1,Potency,[1],75.7 µM (active)
same,Potency,[2],inactive
same,Potency,[3],inactive
same,Potency,[4],inactive
same,Potency,[5],inactive
COc1ccc2nc3ccccc3nc2c1NC(=O)c1ccc(Cl)cc1Cl,Potency,[6],inactive
same,Potency,[1],inactive
same,Potency,[2],100 µM (active)
same,Potency,[3],100 µM (active)
same,Potency,[4],inactive
same,Potency,[7],inactive
CCC1=NN(C(=O)c2ccc(Br)cc2)C(O)(c2ccccc2)C1 (stereo not drawn),Potency,[1],inactive
same,Potency,[2],inactive
same,activation,[3],"2.89% [at 17.1 µM, percent relative to cAMP agonist control]"
same,Potency,[4],inactive
same,activation,[5],19.8% [at 30.8 µM]
COC(=O)C1=C(C(=O)OC)[C@@H]2N(Cc3ccccc3)c3ccccc3[C@@]23C[C@@H](C(=O)OC)N=C3N1,outcome,[8],inactive
same,outcome,[9],inactive
same,outcome,[10],inactive
same,outcome,[11],inactive
same,outcome,[12],inactive
same,Potency,[1],inactive
same,Potency,[2],inactive
same,activation,[3],"0% [at 17.1 µM, percent relative to cAMP agonist control]"
same,Potency,[4],inactive
same,"activity change, negative = inhibition",[7],17% [at 30.8 µM]
CC(=O)/C(C#N)=C1\NC(=O)C(Cc2cc(Cl)ccc2Cl)S1 (stereo not drawn),Potency,[1],44.7 µM (active)
same,Potency,[2],inactive
same,activation,[3],"4.95% [at 17.1 µM, percent relative to cAMP agonist control]"
same,Potency,[4],inactive
same,activation,[5],2.87% [at 30.8 µM]
Cn1cc(C(CO)Cc2ccccc2)c2ccccc21 (stereo not drawn),Potency,[1],inactive
same,Potency,[2],inactive
same,activation,[3],"4.77% [at 17.1 µM, percent relative to cAMP agonist control]"
same,Potency,[4],inactive
same,activation,[5],2.04% [at 30.8 µM]
COc1ccc(N=Nc2nc3cc(Br)c(Br)cc3n2C)c(OC)c1,Potency,[6],inactive
same,Potency,[1],inactive
same,Potency,[2],inactive
same,activation,[3],"3.19% [at 17.1 µM, percent relative to cAMP agonist control]"
same,Potency,[4],inactive
same,"activity change, negative = inhibition",[7],88.5% [at 30.8 µM]
CCn1cc(SCC(=O)NCc2ccc3c(c2)OCO3)c2ccccc21,Potency,[1],inactive
same,Potency,[2],inactive
same,activation,[3],"0% [at 17.1 µM, percent relative to cAMP agonist control]"
same,Potency,[4],inactive
same,activation,[5],20.3% [at 30.8 µM]
CCc1ccc([C@@H]2CC=C(C(=O)O)[C@H](c3ccc(C(C)(C)C)cc3)N2S(=O)(=O)c2ccc(C)cc2)cc1,Potency,[1],37.9 µM (active)
same,Potency,[2],inactive
same,Potency,[3],inactive
same,Potency,[4],37.9 µM (active)
same,Potency,[5],inactive
CC(C)c1ccc(NC(=O)COC(=O)C2=COCCO2)cc1,Potency,[1],inactive
same,Potency,[2],inactive
same,activation,[3],"-5.53% [at 17.1 µM, percent relative to cAMP agonist control]"
same,Potency,[4],inactive
same,activation,[5],17.9% [at 30.8 µM]
Cc1ccc(C)c2nc3sc(C(=O)N4CCCc5ccccc54)c(N)c3cc12,Potency,[6],20.6 µM (active)
same,Potency,[1],inactive
same,Potency,[2],inactive
same,Potency,[3],inactive
same,Potency,[4],inactive
same,Potency,[7],inactive
CCOc1ccc(NC(=O)c2ccc(NC(=O)COC(=O)c3ccc(NC(=O)CC#N)cc3)cc2)cc1,Potency,[13],8.19 µM (active)
same,Potency,[14],4.74 µM (active)
same,Potency,[15],67.5 µM (active)
same,Potency,[16],75.7 µM (active)
same,Potency,[1],inactive
same,Potency,[2],inactive
same,Potency,[3],inactive
same,Potency,[4],inactive
same,Potency,[7],inactive
COc1ccc(/C=N/N=C2/C(=O)Nc3ccccc32)cc1O,Potency,[1],inactive
same,Potency,[2],inactive
same,activation,[3],"6.47% [at 17.1 µM, percent relative to cAMP agonist control]"
same,Potency,[4],inactive
same,activation,[5],36.3% [at 30.8 µM]
Cc1ccc2oc(=O)c(/C=C(\O)c3cccs3)nc2c1,Potency,[1],inactive
same,Potency,[2],100 µM (active)
same,Potency,[3],89.1 µM (active)
same,Potency,[4],23.9 µM (active)
same,Potency,[5],39.8 µM (active)
COc1ccc(N2CCN(CCCNC(=O)c3ccc4nc(CCc5ccccc5)oc4c3)CC2)cc1,Potency,[1],inactive
same,Potency,[2],inactive
same,Potency,[3],inactive
same,Potency,[4],inactive
same,Potency,[5],inactive
